Rows were chosen to be rich in hits. Some 4.1% of all compounds tested hit in one or more screens of this group.
AmpC inh no detg: qHTS Inhibitors of AmpC Beta-Lactamase (assay without detergent) | AmpC nitrocefin hydrolysis, absorbance 480 nm, 0.0001% Triton | Potency, µM (highest dose often 57.1 µM), for inactives: at the highest dose activity change, negative = inhibition, hits mostly inhibitors | 330,000 compounds, 0.52% hits;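 further: plate controls were no compound for no effect and no enzyme for full effect; nearly all actives have a fitted effect of over 20% in size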
Target sequence (P00811 whole entry, looked up): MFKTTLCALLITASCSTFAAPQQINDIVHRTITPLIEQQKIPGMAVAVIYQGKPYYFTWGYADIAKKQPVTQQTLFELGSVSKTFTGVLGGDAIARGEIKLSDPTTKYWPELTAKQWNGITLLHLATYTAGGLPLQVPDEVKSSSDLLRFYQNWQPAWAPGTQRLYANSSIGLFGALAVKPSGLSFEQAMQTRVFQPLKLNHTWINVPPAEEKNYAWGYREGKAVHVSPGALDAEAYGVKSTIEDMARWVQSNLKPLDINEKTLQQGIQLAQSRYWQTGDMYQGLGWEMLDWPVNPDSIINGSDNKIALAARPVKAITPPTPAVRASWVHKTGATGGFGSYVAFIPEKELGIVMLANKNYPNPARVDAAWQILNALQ
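AmpC (5.3 nM in the dispensed reagent) in 20 mM phosphate pH 7.0 with 0.01% (detergent screen) or 0.0001% Triton X-100 was preincubated with compounds for 15 min at room temperature. Nitrocefin was then added from an 800 uM solution, and hydrolysis was followed at 480 nm.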
AmpC inh detg: qHTS Inhibitors of AmpC Beta-Lactamase (assay with detergent). AmpC hydrolysis of nitrocefin, absorbance 480 nm, 0.01% Triton. 370,000 compounds, 0.041% hits. Potency, µM (doses to about 114 µM), inactives show at the highest dose activity change, negative = inhibition, usual class: inhibitors;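 further: 0% = no-compound wells and -100% = no-enzyme wells; nearly all actives have a fitted effect of over 25% in size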
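AmpC (5.3 nM in the dispensed reagent) in 20 mM phosphate pH 7.0 with 0.01% (detergent screen) or 0.0001% Triton X-100 was preincubated with compounds for 15 min at room temperature. Nitrocefin was then added from an 800 uM solution, and hydrolysis was followed at 480 nm.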
FMDV antiviral: High Throughput Screening for Foot and Mouth Disease Virus Antivirals; Potency, µM (highest dose often 57.9 µM), for inactives: at the top dose activity change, negative = inhibition, usual class: inhibitors; FMDV antiviral cell-based qHTS; 410,000 compounds, 1.2% hits; calls by dose curve; tested in HEK293T cells; further: read-out not given here; nearly all actives have a fitted effect of over 45% in size
AMA1-RON2 inh: qHTS for Inhibitors of AMA1-RON; Towards Development of Antimalarial Drug Lead: Primary Screen; AlphaScreen AMA1-biotinylated RON2 peptide binding; Potency, µM (doses to about 58.2 µM), for the others: top-dose activity change, negative = inhibition, most hits filed as inhibitors; 360,000 compounds, 0.2% hits; AID 720542, 2013;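 further: 0% = vehicle wells and -100% = peptide control; nearly all actives have a fitted effect of over 45% in size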
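AMA1 (3D7) with his tag at 25 nM final met compounds first, then biotinylated RON2 peptide at 25 nM; detection used donor plus acceptor beads, 10 µg/mL apiece, read by AlphaScreen after 30 min at room temperature.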
Sm TGR inh: qHTS Assay for the Inhibitors of Schistosoma Mansoni Peroxiredoxins; Potency, µM (series often up to 114 µM), without a hit: top-dose activity change, negative = inhibition, most hits filed as inhibitors; 360,000 compounds, 3% hits; purified TGR, DTNB reduction, TNB absorbance 405 nm; further: nearly all actives have a fitted effect of over 60% in size
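TGR 20 nM + NADPH 100 uM (dispensed conc.), cpd preinc 15 min RT; start with NADPH (500 uM addition) then DTNB (15 mM addition). Kinetic TNB absorbance, 405 nm filter. Four-parameter Hill fit across titration.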
The depositor's hits bear a star; ? = inconclusive; . = no result given; [ ] = dose if it differs, or a comment. Unless noted, the call rests on the fitted dose curve; in most records, active means well fitted curve in the direction sought with a large enough effect; inconclusive means small, poorly fitted or top-dose-only effect, or another doubt; inactive means no such curve, though single readings can be large; an effect the other way counts as inactive or inconclusive. Unless noted, on the % scale 0 is the no-effect control and ±100 the full control effect; potency means the concentration at half of the fitted maximal effect.

SMILES	AmpC inh no detg	AmpC inh detg	FMDV antiviral	AMA1-RON2 inh	Sm TGR inh
Cc1ccsc1-c1nc(CSCC(=O)N2CCN(c3ccccc3)CC2)c(C)o1	69.4%	3.4%	?	12.5%	?
CCN(CC)c1c([N+](=O)[O-])ncn1C	-16.3%	-7.6%	-12.8%	0.1%	-13.4%
Cc1ccc(S(=O)(=O)NCc2ccc(N3CCN(C(=O)OC(C)(C)C)CC3)cc2)cc1	0.7%	3.8%	28.2µM*	-2.0%	-2.8%
CCn1c(C)c(C(C)=O)c(N2CCN(C(c3ccccc3)c3ccccc3)CC2)nc1=S	7.8%[2.29 µM]	3.0%	31.6µM*	-14.4%	?
Cc1ccc(-c2cc(C(F)(F)F)n3nc(C(=O)N4CCN5CCCC5C4)cc3n2)cc1 (centres undefined)	150.5%	-6.9%	-1.9%	11.7%	-20.6%
CCOc1cc(C(=O)N2CCc3c([nH]c4ccccc34)C2c2ccccc2)cc(OCC)c1OCC (centres undefined)	.	1.0%	-1.5%	.	0.3%
Cc1ncc2c(c1CNC(=O)c1cncs1)CCN(C(=O)c1ccc(C(C)(C)C)cc1)C2	.	.	3.4%	.	.
O=C(Nc1nc(-c2ccco2)c(-c2ccco2)s1)c1cnccn1	-33.2%	-11.9%	-15.3%	34.3%	14.1µM*
NC1=NN=C(c2ccc3c(c2)OCCO3)CS1	-28.9%	1.7%	11.2µM*	28.4%	?
CC(C)=C1C2C=CC1C1C(=O)N(c3ccc4c(c3)OCO4)C(=O)C21 (centres undefined)	-21.3%	-1.6%	-0.6%	18.7%	20µM*
CC(C)(C)OC(=O)N1CC=C2C(C#N)=C(N)C(C#N)(C#N)[C@H](c3cccnc3)[C@H]2C1	-9.9%	?	0.0%	14.4%	35.5µM*
CCC(Oc1ccccc1)C(=O)Nc1cc(-c2ccccc2F)nn1-c1ccccc1 (centres undefined)	.	6.1%	?	.	-12.1%
CN1C(=O)NC(c2cccc(O)c2)C(C(=O)c2cccs2)C1(O)C(F)(F)F (centres undefined)	-5.2%	5.9%	.	-3.0%	3.55µM*
COc1ccc(/C=N/NC(=O)c2cccnc2)cc1CSc1nc2ccccc2s1	92.4%	-9.7%	35.5µM*	-7.9%	1.4%
C/C(=N\Nc1nc(-c2ccc(C)cc2C)cs1)c1cc2ccccc2oc1=O	20µM*	?	-20.2%	43.1%	-13.9%
CC1(C(=O)Nc2cccc3ccccc23)CCN1C(=O)C1(c2ccccc2)CCCC1 (centres undefined)	.	.	-22.5%	-3.7%	.
Nc1c(C(=O)NCCN2CCOCC2)c2nc3ccccc3nc2n1Cc1ccco1	170.9%	?	-21.2%	0.4%	?
Cc1cccc(OCC(=O)Nc2ccc(S(=O)(=O)N(Cc3ccccc3)c3ccccc3)cc2)c1	.	25.3%	-29.4%	.	-0.8%
COCc1ccc(CN2CCOc3ccc(C4=CCCCC4)cc3C2)o1	.	.	-7.6%	.	.
CC(C)N1C(=O)CC(Nc2ccc(N3CCOCC3)cc2)C1=O (centres undefined)	-7.4%	-0.3%	44.0%	0.0%	35.5µM*
Cc1ccccc1CN1CCC(CNc2ncnc3onc(-c4ccc(Cl)cc4)c23)CC1	.	15.8%	?	.	2.4%
O=C(CCN1CCCC1)c1cccs1	-8.9%	11.3%	17.8%	-0.4%	0.0%
CC(C)(C)OC(=O)c1c(N)n(Cc2ccco2)c2nc3ccccc3nc12	-6.7%	?	-21.7%	16.7%	28.2µM*
CC(=O)c1sc(N/N=C2\CC3CC2C(C)C3(C)C)nc1C (centres undefined)	-19.6%	0.0%	19.9%	19.5%	1.58µM*
CCCN(C(=O)c1coc(=O)c2ccccc12)c1ccccc1C	.	2.2%	-1.8%	.	3.7%
SMILES	AmpC inh no detg	AmpC inh detg	FMDV antiviral	AMA1-RON2 inh	Sm TGR inh
CCCCNC(=O)CCCn1c(=O)c2ccccc2n(CC(=O)Nc2ccccc2OCC)c1=O	.	17.4%	1.5%	.	0.4%
Cc1nn(-c2ccc(N3CCOCC3)nn2)c(C)c1CCC(=O)NCc1ccc(Cl)cc1	.	2.1%	7.5%	.	-7.5%
COc1ccc(-c2[nH]c(-c3ccc(O)cc3)nc2-c2ccccc2)cc1	.	-1.5%	-11.6%	.	-8.9%
O=C(COC(=O)/C=C/c1cccc([N+](=O)[O-])c1)NCCCN1CCCC1=O	-9.6%	1.0%	1.6%	-0.8%	-3.0%
O=c1[nH]c(SCc2nc3ccccc3c(=O)n2-c2ccccc2C(F)(F)F)nc2ccccc12	-14.6%	-12.0%	17.8µM*	-7.6%	-13.3%
Cc1ccccc1/C=C/C(=O)c1ccc([N+](=O)[O-])o1	-14.8%	7.2%	22.4µM*	?	2µM*
Cc1cccc(/C=C/C(=O)c2ccc([N+](=O)[O-])o2)c1	-11.5%	0.3%	25.1µM*	-4.3%	1.58µM*
COc1ccc(CNC(=O)c2ccc(Cn3cc(Br)cn3)o2)cc1	-6.4%	1.0%	-0.5%	0.0%	?
CC(C)(C)OC(=O)N1CC=C2C(C#N)=C(N)C(C#N)(C#N)C(c3cccs3)C2C1 (centres undefined)	-38.7%	-0.1%	22.4µM*	9.4%	?
Cc1ccc(Cl)cc1N1CCN(CCCNC(=O)Cn2ncc3c([nH]c4ccccc43)c2=O)CC1	.	2.0%	0.3%	.	-1.7%
Cc1ccc(Cl)cc1NC(=O)NCc1cccn1Cc1ccc(F)cc1	.	-9.3%	1.1%	.	-3.2%
O=C(O)c1ccc(NC(=O)c2ccc3c(c2)C(=O)N(c2ccccc2)C3=O)cc1	-10.5%	-3.6%	11.1%	-14.7%	19.5%
CC1(C)CC(=O)C(C=NCCN2CCN(C(=O)Cc3ccc(Cl)cc3)CC2)=C(O)C1	94.4%	-15.0%	4.3%	55.2%	?
CC(=O)N1CCN(CCN=CC2=C(O)CC(c3cccs3)CC2=O)CC1 (centres undefined)	-20.8%	-6.9%	-22.8%	7.9%	44.7µM*
O=C(NCc1cccnc1)c1ccc(COc2ccc3c(c2)CCC3)o1	87.9%	-21.0%	17.8µM*	-26.6%	-11.7%
CCOC(=O)N1CC=C2C(C#N)=C(N)C(C#N)(C#N)[C@H](c3cccs3)C2C1 (some centres undefined)	-18.4%	-14.3%	?	6.0%	-22.2%
O=Cc1s/c(=N\S(=O)(=O)c2ccccc2)n(CCCCl)c1Cl	-33.2%	?	7.94µM*	-11.2%	0.631µM*
CC1(C)C2CC=C(/C=N/NC(=O)c3ccccc3O)C1C2 (centres undefined)	11.2µM*	-9.6%	-2.1%	?	-13.7%
COc1ccccc1CNC(=O)COC(=O)CNS(=O)(=O)c1ccc(C)cc1	117.4%	10.5%	-8.6%	8.9%	35.5µM*
COc1ccc(CCNC(=O)c2ccc(CS(=O)(=O)Cc3cccc(C)c3)o2)cc1OC	39.1%	-4.2%	39.8µM*	-1.0%	-26.5%
CCn1c(C)c(C(C)=O)c(N2CCN(c3ccccc3)CC2)nc1=S	1.8%	2.3%	-7.9%	-2.7%	-0.4%
Cc1ccc(C(O)C(=O)c2ccco2)cc1 (centres undefined)	-26.9%	?	-22.9%	3.0%	-23.4%

Assay outcomes as filed in PubChem BioAssay.
